Sampled rows, rich in hits. Any-hit rate of the full collection: about 1.5%.
MRP reversal: reversal of MRP1-mediated doxorubicin resistance, primary screen, H69AR cells, doxorubicin co-treatment; differential viability (reversal), % at 10 µM; H69AR cells + 2 uM doxorubicin, CellTiter-Glo, 72 h; hit rate 0.04% among 85,000;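 active = viability drop by adding the cancer drug above about 55%, with treated viability meeting a 40% cutoff, limit read from the data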;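 note: viability without doxorubicin minus viability with 2 µM doxorubicin for each compound; larger differential means the compound sensitizes cells more to doxorubicin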
Mac1 fbg enh: enhancers of CD11b/CD18 adhesion to fibrinogen, primary screen, K562 cells, luminescence; ATPlite luminescence; activation, % at 10 µM; hit rate 0.07% among 93,000; AID 1499, 2009;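 active = 10 µM primary screen giving 50% or more activity, confirmed by 40% or more on retest at that dose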
Target sequence (P05107 whole entry, looked up, other chains not shown): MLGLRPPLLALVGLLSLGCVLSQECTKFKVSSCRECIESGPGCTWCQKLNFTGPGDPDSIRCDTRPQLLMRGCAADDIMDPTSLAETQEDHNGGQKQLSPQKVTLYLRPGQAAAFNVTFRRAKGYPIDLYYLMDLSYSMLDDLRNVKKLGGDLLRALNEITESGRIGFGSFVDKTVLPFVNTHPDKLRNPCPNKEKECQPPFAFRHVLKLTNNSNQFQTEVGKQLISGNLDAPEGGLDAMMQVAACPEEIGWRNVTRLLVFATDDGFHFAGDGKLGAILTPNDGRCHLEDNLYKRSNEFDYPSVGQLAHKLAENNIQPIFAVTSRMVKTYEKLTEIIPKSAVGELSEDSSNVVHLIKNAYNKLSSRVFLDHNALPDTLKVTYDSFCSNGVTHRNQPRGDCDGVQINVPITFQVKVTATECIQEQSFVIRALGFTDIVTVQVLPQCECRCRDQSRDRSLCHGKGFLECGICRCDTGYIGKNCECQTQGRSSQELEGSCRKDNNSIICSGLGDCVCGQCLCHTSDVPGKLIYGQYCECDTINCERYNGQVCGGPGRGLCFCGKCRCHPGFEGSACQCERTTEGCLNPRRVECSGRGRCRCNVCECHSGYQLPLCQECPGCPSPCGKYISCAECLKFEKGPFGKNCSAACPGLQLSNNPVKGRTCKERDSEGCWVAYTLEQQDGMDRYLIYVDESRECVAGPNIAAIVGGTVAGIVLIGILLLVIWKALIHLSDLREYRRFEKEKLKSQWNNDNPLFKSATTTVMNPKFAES
Phagocyt inh: inhibitors of macrophage phagocytosis, primary screen, imaging, J774A.1 cells, IgG beads | J774A.1 macrophage IgG-bead phagocytosis | hit rate 0.07% among 110,000 | inhibition, % at 5 µM;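 active = inhibition above the mean of the plate negative controls plus 5 SD, cut at about 13% in these data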;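 note: phagocytic index as fraction of beads internalized from green versus red external bead signal; plate controls were DMSO negative control for no effect and cytochalasin-D positive control for full effect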
MRP1 act: H69AR viability gain despite doxorubicin, primary screen, MRP-1 activator project, H69AR cells, CellTiter-Glo; viability rescue; viability increase, % at 10 µM; hit rate 0.61% among 140,000; AID 799, 2007;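 active = viability gain under doxorubicin at or above a set limit, the compound median plus 3 SD, cut at about 4.7% in these data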;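 note: MRP-1 overexpressing cells given doxorubicin 25 µM after compound pretreatment; 18-22 h compound pretreatment then 72 h with doxorubicin before readout; 0% = doxorubicin-only wells and 100% = vehicle-treated cells without doxorubicin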
FAK inh: FAK kinase inhibitors, primary screen, biochemical; biochemical FAK kinase activity assay; hit rate 0.84% among 97,000; inhibition, %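 (tested at 7 µM)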; in the data active = inhibition above about 19%;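 note: 0% = DMSO and 100% = reference compound high control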
Mac1 fbg inh: inhibitors of CD11b/CD18 adhesion to fibrinogen, primary screen, K562 cells, luminescence; inhibition, % at 10 µM; Integrin beta-2 (Homo sapiens) + Integrin alpha-M (Homo sapiens), P05107+P11215; ATPlite luminescence; Mn2+ added to activate the integrin; AID 1497, 2009; hit rate 0.54% among 93,000;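 active = primary inhibition of 50% or more at 10 µM, then 40% or more on retest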
* hit, by the source's call; . = not tested or not shown; + = active, no number; [ ] = dose if it differs, or a comment.

SMILES	MRP reversal	Mac1 fbg enh	Phagocyt inh	MRP1 act	FAK inh	Mac1 fbg inh
O=C(c1ccco1)N1CCN=C1SCc1cccc(F)c1	10	0	0	3	-7	2
COc1ccc(CN2CCn3ncc(C(=O)Nc4cccc(C)c4)c3C2=O)cc1	2	-6	0	-2	-2	6
Cc1csc(=Nc2ccc(S(=O)(=O)N3CCOCC3)cc2)n1Cc1ccco1	8	-1	0	-3	-6	-2
CC12CCC(C(=O)N(CSC(=S)N/N=C\c3ccccc3Cl)C1=O)C2(C)C (centres undefined)	12	.	.	4	-2	.
Cc1ccc(COc2cccc3c2CCN(Cc2ccc(F)cc2)C3=O)cc1	.	-17	1	5.0*	.	101
CCCCNC(=O)c1c(N)n(/N=C/c2ccccn2)c2nc3ccccc3nc12	.	50	1	-2	-1	7
Cc1ccc(N=C(NOCc2ccc(Cl)cc2Cl)c2nonc2N)c(C)c1	57*	-3	0	-3	0	17
Cc1cc(=O)n2nc(N3CCCC3C(=O)NCCCN3CCCCC3)sc2n1 (centres undefined)	-7	-3	-2	1	.	4
COc1cc(S(=O)(=O)Nc2cccc(C)c2)ccc1NC(=O)c1ccncc1	.	-4	.	5.2*	.	15
O=C(/C=C/c1cccnc1)c1ccc(NC(=O)c2cccc(Br)c2)cc1	.	72*	0	-5	17	-12
COc1ccc(C(C)=O)cc1CSc1nnc(Nc2ccc(C)cc2C)s1	.	2	-4	1	.	10
COCC(=O)Nc1nnc(COc2ccc(Cl)cc2)s1	1	.	.	5.4*	-2	.
CCOC(=O)c1ccc(Oc2c(C)oc3cc(OS(C)(=O)=O)ccc3c2=O)cc1	.	.	-10	-3	.	.
COc1ccc(-c2nnc(SC(C)C(=O)NNC(=O)c3ccc(C)cc3)o2)cc1 (centres undefined)	.	2	.	4	.	23
COc1ccc(-c2nnc(SC(C)C(=O)Nc3cccc(Cl)c3)o2)cc1 (centres undefined)	-2	-4	-1	5.8*	4	18
Cn1nc(-c2ccc(Cl)cc2)c2cc(C(=O)N3CCN(c4ccccn4)CC3)sc21	-17	5	.	-2	-2	62*
CC(C)CC(=O)NC(=S)N1CCN(c2ccc([N+](=O)[O-])cc2Cl)CC1	.	.	-8	-3	.	.
Fc1ccc(Sc2ccccc2CNC2=NCCN2)cc1	.	.	0	-3	.	.
CCSc1nnc(-c2ccc(Cl)cc2)c2ccccc12	.	.	.	1	-15	.
C=CCn1c(SCC(=O)N(C)C2CCS(=O)(=O)C2)nnc1-c1ccncc1 (centres undefined)	.	-3	4	-2	1	-16
O=C(O)c1ccccc1OCCOc1ccccc1C(=O)O	-8	3	.	0	8	-25
O=CNNC(=O)c1cccc([N+](=O)[O-])c1	.	6	-14	1	.	-5
OCCNc1nc2ccc(Cl)cc2[nH]1	2	-2	2	-3	5	-4
CCOC(=O)c1c(NC(=O)CSc2nnnn2-c2ccc(OC)cc2)sc(C)c1C	-3	-6	2	-3	2	63*
Cc1cc(C(=O)COC(=O)c2ccccc2O)c(C)n1Cc1cccs1	.	-9	-1	2	0	101
SMILES	MRP reversal	Mac1 fbg enh	Phagocyt inh	MRP1 act	FAK inh	Mac1 fbg inh
O=C1CC(NCc2cccs2)C(=O)N1c1ccc(Cl)cc1 (centres undefined)	4	-2	.	-1	-1	66*
S=C(c1ccc(-c2ccccc2Cl)o1)N1CCCCC1	.	.	-14	5.3*	.	.
COc1ccc2nc(NC(=S)N(C)C)sc2c1	-5	-4	1	-2	-1	60*
O=c1c2ccccc2nc(N/N=C/c2c(O)ccc3ccccc23)n1O	.	-6	0	0	1	58*
O=C(Cc1cccs1)Nc1nc(-c2ccc(F)cc2F)cs1	-4	-6	0	-2	3	65*
NS(=O)(=O)c1ccc(NCc2ccccc2OCc2ccc(F)cc2)cc1	.	-6	-1	-1	-1	65*
N#CC(C#N)=NNc1ccc(S(=O)(=O)N2CCCC2)cc1	.	.	2	5.1*	.	.
COC(=O)c1cc(Br)c(=O)n(-c2cc(C)on2)c1	3	-2	-1	-2	1	-5
O=C(Nc1ccc(Br)cc1)c1cccc(S(=O)(=O)Nc2cnc3ccccc3c2)c1	.	.	-7	2	.	.
CCN(C(=O)c1cc2cc3ccc(C)cc3nc2o1)c1ccc(OC)cc1	-1	8	-1	6.6*	-3	-24
Oc1csc(Cc2nc(-c3ccc(-c4ccccc4)cc3)cs2)n1	.	161*	.	-1	-1	-2
Cc1nnc(NC(=O)c2ccccc2F)s1	21	6	.	2	15	-24
COc1ccccc1N1CCN(C(=O)COc2ccc(Cl)cc2)CC1	-2	1	-1	6.6*	.	-17
COc1ccc(C(=O)NCCc2c[nH]c3ccccc23)cc1S(=O)(=O)N1CCOCC1	-14	-5	-1	-3	-3	-10
COc1ccc(C(=O)Nc2nc3ccccc3[nH]2)cc1OC	64*	.	.	-3	4	.
Cc1ccc(C(C(=O)NC(C)(C)C)N(Cc2ccco2)C(=O)CCC(=O)Nc2nccs2)cc1 (centres undefined)	-3	.	.	.	0	.
CCOc1ccccc1Nc1nc(N)nc(CN(C)C2CCCCC2)n1	80*	-7	3	-4	-2	11
Cc1cc(-c2ccccc2)c2c(=O)[nH][nH]c2n1	.	.	-4	1	.	.
CNC(=O)CN1C(=O)c2cccc3cccc1c23	5	-2	0	-2	1	24
O=C(CSc1ncn[nH]1)Nc1nnc(-c2ccccc2)s1	0	-2	0	7.2*	-4	-5
O=C(CSc1nc2c(sc3ccccc32)c(=O)n1CCc1ccccc1)NCc1ccco1	2	2	0	-4	2	16
CCN(CC)S(=O)(=O)c1cc([N+](=O)[O-])ccc1NNC(=O)Nc1ccc(Cl)c(Cl)c1	1	-5	2	-5	13	99*
O=C(Nc1ccc(C(F)(F)F)cc1)c1cc(-c2cccnc2)nc2ccc(Br)cc12	.	.	.	-1	-10	.
CSc1nc2c(ccc3ccccc32)o1	5	.	.	4.9*	1	.
O=C(C1CCCO1)N1CCN(C(=S)Nc2ccc(Cl)cc2)CC1 (centres undefined)	.	.	-5	1	.	.
Cc1ccc(C)c2[nH]c(=O)c(CN(Cc3ccco3)S(=O)(=O)c3ccc4c(c3)OCCO4)cc12	-9	-2	-2	5.4*	-3	8
COc1ccc(-n2c(C)nc(=O)c(-c3ccccc3)c2C)cc1	4	.	.	8.2*	0	.
